Results from PubChem BioAssay (NCATS).
Inconclusive results are not listed. Calls of active or inactive are those of the source. Calls follow the shape of the dose curve; as a rule, active = well fitted inhibition curve with a large enough effect; inconclusive = small, poorly fitted or top-dose-only effect; inactive = flat fitted curve, though single readings scatter.

System: Zika virus NS2B-NS3 protease
Test: Primary screen GU AMC qHTS for Zika virus inhibitors (AID 1347154);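 also: 0% = no-inhibitor control and -100% = no-enzyme control; nearly all actives have a fitted effect of over 70% in size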
Conditions: Zika NS2B-NS3 unlinked protease, AMC fluorogenic substrate; series mostly up to 54.1 µM; activity change, negative = inhibition: at the top concentration
Summary of the method: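 Fluorogenic AMC-substrate cleavage by noncovalent NS2B-NS3 protease complex (25 nM, pH 8.0 Tris buffer with Tween 20) followed for 15 minutes at room temperature (~20% conversion). Percent inhibition from ex340/em450 signal change, fitted by 4-parameter Hill equation.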

SMILES | activity change, negative = inhibition | Potency
Cc1ccsc1/C=C/C1=NCCCN1C | -7.69% (inactive) | 
CCOc1ccc(C(=O)OCCN(CC)CC)cc1 | -2.57% (inactive) | 
CC(=O)N(CC(O)CO)c1c(I)c(C(=O)NCC(O)CO)c(I)c(C(=O)NCC(O)CO)c1I (stereo unspecified) | -2.08% (inactive) | 
CCS(=O)(=O)CCn1c([N+](=O)[O-])cnc1C | -3.48% (inactive) | 
Cc1c(N(C)C)c(=O)n(-c2ccccc2)n1C | -3.78% (inactive) | 
CN1C(=O)CC(c2ccccc2)C1=O (stereo unspecified) | 4.02% (inactive) | 
CC(=O)Nc1ccccc1 | -2.51% (inactive) | 
O=C(O)CCCc1ccccc1 |  | inactive
CC(C)(C)C(=O)OCOC(=O)[C@@H]1N2C(=O)[C@@H](NC(=O)[C@H](N)c3ccccc3)[C@H]2SC1(C)C | -7.49% (inactive) | 
NC(=O)c1ccc([N+](=O)[O-])cc1Cl | -3.29% (inactive) | 
COC(=O)c1cccnc1 | -2.98% (inactive) | 
COC(=O)c1ccc(O)cc1 | 0.569% (inactive) | 
CN(C(=O)c1c(O)c2ccccc2n(C)c1=O)c1ccccc1 |  | inactive
CC(C)CCCC(C)CCCC(C)CCCCC(C)CCCC(C)CCCC(C)C (stereo unspecified) | 0.976% (inactive) | 
CN[C@@H]1[C@H](O)[C@H](NC)[C@H]2O[C@@]3(O)C(=O)C[C@@H](C)O[C@H]3O[C@@H]2[C@H]1O | -3.26% (inactive) | 
O=C1c2cccc(O)c2C(=O)c2c(O)cccc21 | -2.23% (inactive) | 
Cc1ccc(C(C)C)c(O)c1 | 0.0404% (inactive) | 
CC(=O)Nc1cccc(O)c1 | 0.201% (inactive) | 

SMILES | activity change, negative = inhibition | Potency
Cc1cc(NC(=O)C2=C(O)c3ccccc3S(=O)(=O)N2C)no1 | -1.22% (inactive) | 
CC1CCN(CCCC(=O)c2ccc(F)cc2)CC1 |  | inactive
O=C(NCC(O)CO)c1c(I)c(C(=O)NCC(O)CO)c(I)c(N(CCO)C(=O)CO)c1I (stereo unspecified) | -0.492% (inactive) | 
COc1nccnc1NS(=O)(=O)c1ccc(N)cc1 | 3.5% (inactive) | 
Cc1cc(OI)c(C(C)C)cc1-c1cc(C(C)C)c(OI)cc1C | -11.5% (inactive) | 
C/C=C1\[C@H]2C=C(C)C[C@]1(N)c1ccc(=O)[nH]c1C2 | 4.65% (inactive) | 
CC(C)CCOC(=O)c1ccc(N(C)C)cc1 | -5.3% (inactive) | 
NC(=O)CCCCC1CCSS1 (stereo unspecified) | -0.541% (inactive) | 
C1CCN2C[C@@H]3C[C@@H](CN4CCCC[C@@H]34)[C@H]2C1 | 4.22% (inactive) | 
CC(C)(C)NCC(O)COc1cccc2c1CCC(=O)N2 (stereo unspecified) | -0.679% (inactive) | 
CCOc1ccccc1O[C@H](c1ccccc1)[C@H]1CNCCO1 |  | inactive
Nc1c2c(nc3c1CCC3)CCCC2 | 0.687% (inactive) | 
CCN1CC(CCN2CCOCC2)C(c2ccccc2)(c2ccccc2)C1=O (stereo unspecified) | 5.32% (inactive) | 
CC(N)CCCC(C)(C)O (stereo unspecified) | -2.3% (inactive) | 
CCOc1cc(NC(C)=O)ccc1C(=O)OC | 0.695% (inactive) | 
Cc1cc(C)c(NC(=O)CN(CC(=O)O)CC(=O)O)c(C)c1Br | -1.94% (inactive) | 
C/C=C/C(=O)N(CC)c1ccccc1C | 1.69% (inactive) | 
O=C(O)COC(=O)Cc1ccccc1Nc1c(Cl)cccc1Cl | 2.23% (inactive) | 
